Here are results for 28 compounds from PubChem BioAssay (NCATS).

A short description of test [1]: AP1 Signaling Pathway (AID 357).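 Also: ME-180 reporter cells stimulated with EGF at its EC50 level; % is scaled to controls: 0 for no effect and ±100 for the full control effect.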 The conditions noted are these: ME-180 AP-1-bla reporter, EGF-induced, beta-lactamase ratio, 5 h; at 17.2 µM (top of the series) unless noted. The method in brief:
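Cells are seeded overnight, exposed to compound titrations and an EC50 level of EGF for 5 hours at 37 °C, then loaded with CCF4 dye for 2.5 hours. Beta-lactamase activity under the AP-1 element is read as a blue/green ratio.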

Test [2] in a line: NFAT Signaling Pathway (AID 444).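 Also: carbachol stimulus at about its EC50 of 1 µM final; % is scaled to controls: 0 for no effect and ±100 for the full control effect.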 The conditions noted are these: Jurkat NFAT-bla M1, carbachol, beta-lactamase ratio, 5 h; at 17.2 µM (top of the series) unless noted. Summed up: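 Jurkat cells with NFAT-driven β-lactamase reporter and co-expressed M1 receptor, stimulated with carbachol (final 1 uM, ~EC50), compound titration, 5 h at 37 °C. CCF4 loaded 1 h at RT; 460/530 nm ratio gave %activity and AC50.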

A short description of test [3]: Stat Signaling Pathway (AID 446).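 Also: ME-180 cervical cancer cells given 40 pM IL-6 alongside compound; SIE-controlled beta-lactamase reporter measured as 460/530 nm FRET emission ratio; % is scaled to controls: 0 for no effect and ±100 for the full control effect.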 The conditions noted are these: ME-180 SIE beta-lactamase reporter, IL-6 stimulated, 5 h; at 17.2 µM (top of the series) unless noted. Summed up: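 Screening format detects activators and inhibitors alike: ME-180 SIE-bla cells stimulated at 40 pM IL-6 for 5 hrs with compound, then dual-emission beta-lactamase read at 405 nm excitation.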

In test [4] the target is Glucocorticoid receptor (Homo sapiens) (UniProt P04150). Briefly: GR-GFP Redistribution (AID 450;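 active = compounds whose dose series gives a full or clear partial fitted curve of increased nuclear translocation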; also: potency is read from the fitted curve at half-maximal effect).
Test [5] in a line: qHTS Assay for Identification of Small Molecule Agonists for Hypoxia Response Element Signaling Pathway (AID 914; active = well fitted activation curve with a large enough effect in the signal ratio, with a control signal flat, not every such curve was filed as active; the % refers to the signal ratio; also: % of control where 0% means no effect). The conditions noted are these: ME-180 (cervical carcinoma) HRE-bla reporter, beta-lactamase ratio, CoCl2, 17 h; activation: hits give high values. Summed up:
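A beta-lactamase reporter under hypoxia response element control in ME-180 cells served as the system. Compound titrations plus EC50 CoCl2 ran 17 h at 37 degrees Celsius; AC50 values were fitted from %Activity.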
(In qHTS, concentration-response curves come from the screen itself.)

The target of test [6] is 3',5'-cyclic-AMP phosphodiesterase 4B (Homo sapiens) (UniProt Q07343). Briefly: qHTS Assay for Inhibitors of PDE-IV (AID 607; active = well fitted activation curve with a large enough effect in the main read-out, with a control signal flat, not every such curve was filed as active; also: % of control where 0% means no effect). Summed up:
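The readout is membrane depolarisation from a cAMP-sensing CNG channel, detected with a potential dye at ex 535/em 590. Cells were HEK293-derived (endogenous PDE-IV) at 1000 cells/well, titrated up to 22.9 uM final.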

Test [7] deals with Guanine nucleotide-binding protein G(i) subunit alpha-1 (Homo sapiens) (UniProt P63096). Briefly: qHTS Assay for Inhibitors of RGS12 GoLoco Motif Activity (Green Fluorophore) (AID 879; active = well fitted curve in the direction sought with a large enough effect; an effect the other way counts as inactive or inconclusive;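 also: 0% = labeled peptide with Gαi1 and full inhibition = labeled peptide alone without protein; negative values mean loss of peptide binding seen as reduced polarization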). Summed up: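 Fluorescence polarization assay: 50 nM Gαi1 with 10 nM FITC-labeled RGS12 GoLoco peptide in 10 mM Tris pH 7.5, 150 mM NaCl, 0.1 mM GDP, 0.05% NP40, 10 min at room temperature with compound.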

Test [8] is described as follows: qHTS Assay for Identification of Small Molecule Agonists for Thrombopoietin (TPO) Signaling Pathway (AID 917; active = well fitted curve in the direction sought with a large enough effect; an effect the other way counts as inactive or inconclusive; also: % is scaled to controls: 0 for no effect and ±100 for the full control effect). The method in brief:
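Murine Ba/F3 cells expressing human TPO receptor and GPIIb-promoter luciferase, IL-3-starved overnight, given compound plus TPO at 26 pM (EC50). After 24 h at 37 C, 5% CO2, luminescence read.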

Test [9] deals with Muscarinic acetylcholine receptor M1 (Rattus norvegicus) (UniProt P08482). Briefly: qHTS Assay for Antagonists of Acetylcholine Muscarinic M1 Receptor: Measurement of IP-One Response (AID 944; active = well fitted curve in the direction sought with a large enough effect; an effect the other way counts as inactive or inconclusive; also: nearly all actives have a fitted effect of over 75% in size). The method in brief:
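M1-CHO (rat), 2000 cells/well, overnight recovery; cpd 10 min; carbachol EC80 (200 nM), 30 min, HEPES buffer + 50 mM LiCl pH 7.4; IP-One HTRF, Ex 337, Em 620/665 nm.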

In test [10] the target is Pyruvate kinase (Leishmania mexicana) (UniProt Q27686). Briefly: qHTS Validation Assay for Inhibitors of Leishmania Mexicana Pyruvate Kinase (AID 945; active = well fitted curve in the direction sought with a large enough effect; an effect the other way counts as inactive or inconclusive;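 also: 0% = DMSO only neutral control wells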). The method in brief:
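Compounds are tested as eight-point concentration series. Reactions contain 0.2 nM LmPYK E451W, 0.5 mM PEP, 0.1 mM ADP, 7 mM MgCl2 and 50 mM KCl at pH 7.2, run 1 h at room temperature, then read by PKLight luminescence.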

The target in test [11] is Pyruvate kinase PKM (Homo sapiens) (UniProt P14618). The experiment in a line: qHTS Assay for Activators of Human Muscle Pyruvate Kinase (AID 954; active = well fitted curve in the direction sought with a large enough effect, not every such curve was filed as active;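 also: 0% = uninhibited enzyme and -100% = no enzyme or full thiadiazolimine inhibition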). The method in brief: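 Reaction: 0.1 nM purified PKM2 with 0.5 mM phosphoenolpyruvate and 0.1 mM ADP, room temperature, 1 h. Readout: luciferase-based ATP luminescence after stop reagent. Activators judged against a 0.3 nM enzyme column.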

Test [12] concerns the target Alpha-galactosidase A (Homo sapiens) (UniProt P06280). The experiment in a line: Counterscreen for Glucocerebrosidase Inhibitors: qHTS Assay for Human alpha-Galactosidase at pH 4.5 (AID 992; active = well fitted curve in the direction sought with a large enough effect; an effect the other way counts as inactive or inconclusive; also: 0% is about no effect). Summed up: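 Concentration-response curves (0.7 nM to 77 uM final) were modeled with the Hill equation to give AC50. Reactions: 2 nM enzyme, 80 uM fluorogenic alpha-galactoside, pH 4.5 citric acid buffer, 20 min, room temperature.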

The target in test [13] is alpha-glucosidase (Oryza sativa, rice) (UniProt Q653V4). Briefly: Counterscreen for Glucocerebrosidase Inhibitors: qHTS Assay for Rice alpha-Glucosidase at pH 5.0 (AID 997; active = well fitted curve in the direction sought with a large enough effect; an effect the other way counts as inactive or inconclusive;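 also: 0% = full activity with enzyme and -100% = basal without enzyme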). Summed up: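 Rice alpha-glucosidase (4 nM final) with 400 uM 4-methylumbelliferyl-alpha-D-glucopyranoside in citrate buffer pH 5.0, 20 min at room temperature, stopped at pH 10; fluorescence 365/440 nm, compounds 0.7 nM–77 uM, AC50 from Hill fits.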
Background: Counterscreens check selectivity or assay interference.

Unmarked numbers belong to inactive results. Records with an inconclusive call do not appear. Calls of active or inactive are those of the source. Unless noted, calls follow the shape of the dose curve; as a rule, active = well fitted curve in either direction with a large enough effect (not every such curve was filed as active); inconclusive = small, poorly fitted or top-dose-only effect, or another doubt; inactive = flat fitted curve, though single readings scatter.

Sequence of Glucocorticoid receptor (Homo sapiens) (P04150 whole entry, looked up): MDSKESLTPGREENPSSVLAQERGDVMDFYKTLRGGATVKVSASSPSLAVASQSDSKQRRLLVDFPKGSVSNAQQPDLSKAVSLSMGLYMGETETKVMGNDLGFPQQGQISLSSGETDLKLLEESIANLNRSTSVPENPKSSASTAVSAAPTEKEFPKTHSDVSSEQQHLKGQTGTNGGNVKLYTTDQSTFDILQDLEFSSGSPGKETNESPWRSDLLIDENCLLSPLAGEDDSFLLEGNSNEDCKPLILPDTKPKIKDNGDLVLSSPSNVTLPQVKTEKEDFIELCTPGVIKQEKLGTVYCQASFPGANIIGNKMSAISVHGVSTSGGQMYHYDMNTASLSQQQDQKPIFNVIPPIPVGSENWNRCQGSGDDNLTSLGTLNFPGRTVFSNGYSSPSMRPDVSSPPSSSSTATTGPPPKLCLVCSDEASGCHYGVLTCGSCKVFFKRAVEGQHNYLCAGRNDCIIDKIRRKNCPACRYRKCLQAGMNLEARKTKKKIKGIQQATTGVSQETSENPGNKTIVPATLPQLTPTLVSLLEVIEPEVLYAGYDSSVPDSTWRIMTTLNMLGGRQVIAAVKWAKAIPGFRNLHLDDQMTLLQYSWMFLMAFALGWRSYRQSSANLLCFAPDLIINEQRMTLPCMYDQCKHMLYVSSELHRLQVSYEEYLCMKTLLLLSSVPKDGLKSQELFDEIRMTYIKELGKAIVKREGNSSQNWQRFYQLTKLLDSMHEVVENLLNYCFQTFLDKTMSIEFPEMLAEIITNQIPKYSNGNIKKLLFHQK
Sequence of Guanine nucleotide-binding protein G(i) subunit alpha-1 (Homo sapiens) (P63096 whole entry, looked up): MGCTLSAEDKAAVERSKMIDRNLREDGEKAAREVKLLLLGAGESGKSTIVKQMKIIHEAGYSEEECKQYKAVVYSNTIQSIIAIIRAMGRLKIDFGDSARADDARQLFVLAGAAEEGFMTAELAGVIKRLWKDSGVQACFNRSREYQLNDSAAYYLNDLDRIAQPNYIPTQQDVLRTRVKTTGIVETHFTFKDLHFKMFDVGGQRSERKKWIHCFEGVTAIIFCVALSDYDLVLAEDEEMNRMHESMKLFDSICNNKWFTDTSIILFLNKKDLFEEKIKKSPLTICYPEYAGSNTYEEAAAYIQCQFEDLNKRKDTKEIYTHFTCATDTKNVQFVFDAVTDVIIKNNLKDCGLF
Sequence of Alpha-galactosidase A (Homo sapiens) (P06280 whole entry, looked up): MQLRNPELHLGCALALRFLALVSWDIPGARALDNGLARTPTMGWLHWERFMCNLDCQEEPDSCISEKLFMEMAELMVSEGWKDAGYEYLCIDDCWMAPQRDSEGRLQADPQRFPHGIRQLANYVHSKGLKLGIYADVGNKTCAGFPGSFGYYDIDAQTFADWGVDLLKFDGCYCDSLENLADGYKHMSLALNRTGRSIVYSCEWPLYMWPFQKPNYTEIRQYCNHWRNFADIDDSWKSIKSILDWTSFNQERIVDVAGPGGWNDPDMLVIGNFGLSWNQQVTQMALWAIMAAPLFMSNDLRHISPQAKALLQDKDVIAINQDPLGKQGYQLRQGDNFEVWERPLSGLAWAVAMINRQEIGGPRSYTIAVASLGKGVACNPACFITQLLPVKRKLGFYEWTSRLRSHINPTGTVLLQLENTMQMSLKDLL
Sequence of 3',5'-cyclic-AMP phosphodiesterase 4B (Homo sapiens) (Q07343 whole entry, looked up): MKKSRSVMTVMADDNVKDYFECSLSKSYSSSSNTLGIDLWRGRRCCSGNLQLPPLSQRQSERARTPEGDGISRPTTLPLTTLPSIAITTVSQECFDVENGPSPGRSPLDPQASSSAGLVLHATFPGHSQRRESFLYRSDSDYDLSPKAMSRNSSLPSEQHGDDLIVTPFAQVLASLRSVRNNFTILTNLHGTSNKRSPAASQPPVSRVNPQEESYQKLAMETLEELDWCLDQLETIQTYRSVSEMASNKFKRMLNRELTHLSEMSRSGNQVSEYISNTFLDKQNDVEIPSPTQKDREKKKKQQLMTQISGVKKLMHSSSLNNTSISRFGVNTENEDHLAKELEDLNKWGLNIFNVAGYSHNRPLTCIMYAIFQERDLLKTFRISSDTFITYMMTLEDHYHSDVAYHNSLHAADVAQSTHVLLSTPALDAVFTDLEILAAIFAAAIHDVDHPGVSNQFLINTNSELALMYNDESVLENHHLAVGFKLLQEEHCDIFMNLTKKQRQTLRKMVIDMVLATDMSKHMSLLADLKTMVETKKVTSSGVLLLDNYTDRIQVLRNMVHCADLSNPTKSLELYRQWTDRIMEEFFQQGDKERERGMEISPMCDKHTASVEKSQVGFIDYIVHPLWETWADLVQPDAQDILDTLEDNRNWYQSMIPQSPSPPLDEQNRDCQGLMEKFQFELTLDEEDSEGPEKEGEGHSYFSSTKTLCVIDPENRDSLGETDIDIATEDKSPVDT
Sequence of Pyruvate kinase PKM (Homo sapiens) (P14618 whole entry, looked up): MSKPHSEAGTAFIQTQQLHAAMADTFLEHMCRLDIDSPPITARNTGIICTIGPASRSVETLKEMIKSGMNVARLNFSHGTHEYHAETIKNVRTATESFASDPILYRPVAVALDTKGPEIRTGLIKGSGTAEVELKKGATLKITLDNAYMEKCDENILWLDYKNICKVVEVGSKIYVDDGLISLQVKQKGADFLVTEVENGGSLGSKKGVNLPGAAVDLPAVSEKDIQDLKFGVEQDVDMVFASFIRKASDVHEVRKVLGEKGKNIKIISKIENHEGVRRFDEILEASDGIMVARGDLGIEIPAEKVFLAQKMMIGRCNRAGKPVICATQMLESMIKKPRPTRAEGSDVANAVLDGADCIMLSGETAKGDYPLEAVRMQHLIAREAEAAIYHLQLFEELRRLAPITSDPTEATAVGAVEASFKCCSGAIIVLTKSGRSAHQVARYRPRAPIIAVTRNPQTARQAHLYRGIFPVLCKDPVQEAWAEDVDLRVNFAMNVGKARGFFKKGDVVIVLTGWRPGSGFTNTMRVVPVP
Sequence of Muscarinic acetylcholine receptor M1 (Rattus norvegicus) (P08482 whole entry, looked up): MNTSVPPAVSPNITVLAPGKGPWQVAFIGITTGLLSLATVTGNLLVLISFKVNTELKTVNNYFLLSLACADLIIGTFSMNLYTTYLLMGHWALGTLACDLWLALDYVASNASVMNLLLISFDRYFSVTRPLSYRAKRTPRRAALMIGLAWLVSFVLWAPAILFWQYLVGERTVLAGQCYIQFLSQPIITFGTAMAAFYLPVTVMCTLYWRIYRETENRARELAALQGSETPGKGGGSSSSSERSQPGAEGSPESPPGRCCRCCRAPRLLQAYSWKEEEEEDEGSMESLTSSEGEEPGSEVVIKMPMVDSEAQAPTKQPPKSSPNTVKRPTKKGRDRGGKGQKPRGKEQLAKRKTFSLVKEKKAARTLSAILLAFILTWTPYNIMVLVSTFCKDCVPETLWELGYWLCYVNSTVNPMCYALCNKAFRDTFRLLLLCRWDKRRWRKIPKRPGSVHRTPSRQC
Sequence of Pyruvate kinase (Leishmania mexicana) (Q27686 2-499 E452W): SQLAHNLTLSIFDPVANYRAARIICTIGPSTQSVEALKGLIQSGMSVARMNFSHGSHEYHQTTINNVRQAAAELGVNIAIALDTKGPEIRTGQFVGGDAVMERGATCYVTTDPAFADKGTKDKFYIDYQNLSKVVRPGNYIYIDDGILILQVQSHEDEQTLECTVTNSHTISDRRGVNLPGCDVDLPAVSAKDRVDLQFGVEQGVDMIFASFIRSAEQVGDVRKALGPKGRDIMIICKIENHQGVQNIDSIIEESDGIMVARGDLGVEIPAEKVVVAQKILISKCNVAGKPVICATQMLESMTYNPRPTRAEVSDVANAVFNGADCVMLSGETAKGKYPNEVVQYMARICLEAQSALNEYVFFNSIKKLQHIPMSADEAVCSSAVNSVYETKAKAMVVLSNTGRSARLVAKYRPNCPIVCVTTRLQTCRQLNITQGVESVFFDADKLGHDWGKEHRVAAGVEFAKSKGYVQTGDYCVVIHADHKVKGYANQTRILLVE

As for `CCCCOC(=O)Nc1ccc(S(=O)(=O)Nc2nc(C)cc(C)n2)cc1`, the figures for the activity change, negative = inhibition in [1] and in test [2] were -5.25% and -8.58%, respectively. Also, the activity, negative = inhibition in test [3] is -5.4%. In test [4], the Potency is above 20.6 µM. Further, the activation in [5] is -6.31%.
Take `CCN1CCC[C@@H]1CNC(=O)c1c(O)c(Cl)cc(Cl)c1OC`: the activity change, negative = inhibition is 10.6% [at 38 µM] in test [1] and 2.12% [at 38 µM] in test [2]. In addition, the activity, negative = inhibition in test [3] is -20.4% [at 38 µM]. In addition, the Potency entry in test [6], in test [8], in test [9] and in test [10] was “inactive” each time. Also, the compound was classed as inactive in [7], in test [11], in test [12] and in test [13].
Turning to `Oc1ccccc1CNn1cnnc1`, the values for the activity change, negative = inhibition in test [1] and in test [2] were -0.712% and 15.6%, respectively. Moreover, in test [3], the activity, negative = inhibition was 4.83%. In test [4], the Potency is above 20.6 µM. Moreover, the activation in test [5] was 7.68%.
Taken in the same sequence, the figures for `CCOc1ccc(NC(=O)c2nn(C)cc2Br)cc1` were 1.01%, 4.54%, 3.62%, above 20.6 µM and 5.55%.
In the same order, the values of `Cc1cc(Cl)ccc1OCC(=O)OC(C)C(=O)N(C)C` (stereo not given) are 3.68%, 17.7%, -3.58%, above 20.6 µM and -0.0413%.
Turning to `CCOC(=O)CCc1c(C)c(C#N)c2[nH]c3ccccc3n2c1=O`, the activity change, negative = inhibition in test [1] was -16.5%; in test [2], -0.365%. Further, the Potency in test [4] was above 20.6 µM.
`CCCCc1nc(NCCNC(=O)c2ccco2)c(C#N)c2c1CSC(C)(C)C2`: the activity change, negative = inhibition in test [1] is -22.7%; in [2], 12.2%. The Potency in test [4] is above 20.6 µM.
With `COC(=O)CNc1nc(-c2cccnc2)nc2ccccc12`, the activity change, negative = inhibition in [1] is -12.5%; in test [2], -5.87%. Besides, in test [4], the Potency was above 20.6 µM.
Take `C/C(CC1(O)C(=O)N(Cc2ccccc2)c2ccccc21)=N\O` (stereo not given): the values for the activity change, negative = inhibition in test [1] and in test [2] were 2.48% and 1.97%, respectively. The Potency in test [4] was above 20.6 µM.
Taken in the same sequence, the figures for `O=c1[nH]c(CN2CCCCC2)nc2c1C1(CCCCC1)Cc1ccccc1-2` were 24.9%, 4.2% and above 20.6 µM.
On to `Cn1c(=O)c2c(nc(Br)n2CCSc2nc3ccccc3o2)n(C)c1=O`, for which the results for the activity change, negative = inhibition in [1] and in [2] were 5.24% and 1.98%, respectively. In addition, the Potency in test [4] is above 20.6 µM.
In the same order, the values of `CC1CN(c2oc(-c3cccs3)nc2C#N)CC(C)O1` (stereo not given) are 3.54%, 5.83% and above 20.6 µM.
Taken in the same sequence, the figures for `CCOC(=O)C1=C(N)n2c(s/c(=C\c3cccnc3)c2=O)=C(C(=O)OC)C1c1cccnc1` (stereo not given) were -8.91%, 23.6% and above 20.6 µM.
In the same order, the values of `CC(C)(C)NCC(=O)c1c[nH]c2ccccc12` are 9.26%, -0.153% and above 20.6 µM.
In the case of `Cc1ccc(-c2nn3c(-c4cccc(Cl)c4)nnc3s2)cc1`, the activity change, negative = inhibition in test [1] is 24.6%; in [2], -1.56%. Moreover, the Potency in [4] was above 20.6 µM.
In the same order, the values of `COC(=O)C1C(=O)CC(C)(O)C(C(=O)OC)C1c1ccccc1F` (stereo not given) are 0.159%, -0.943% and above 20.6 µM.
In the same order, the values of `Cc1nc2c(c(N3CCOCC3)n1)OCC(=O)N2` are 6.3%, -1.47% and above 20.6 µM.
Turning to `O=C1CC(c2ccccc2)n2nc(NS(=O)(=O)c3ccccc3)nc2N1` (stereo not given), the activity change, negative = inhibition in [1] is 22.4%; in test [2], -10.9%. The Potency in test [4] was above 20.6 µM.
Taken in the same sequence, the figures for `CCC(=O)Nc1nc(C)c(Oc2ccccc2)c(=O)[nH]1` were 6.64%, 9.01% and above 20.6 µM.
Taken in the same sequence, the figures for `Cc1cccc(OCc2nc(C)cc(=O)[nH]2)c1` were 9.24%, -0.73% and above 20.6 µM.
Turning to `CSc1nc(N2CCCC2)c2c(c1C#N)CC(C)(C)OC2`, the activity change, negative = inhibition was -20.7% in test [1] and -19.8% in test [2]. For the same compound, in test [4], the Potency was above 20.6 µM.
Turning to `Cc1ccnc(N2CCN(c3c4c(c(C#N)c5nc6ccccc6n35)CCC4)CC2)c1`, the activity change, negative = inhibition was -8.81% in test [1] and -1.93% in test [2]. In test [4], the Potency is above 20.6 µM.
In the case of `CN(CCCCCC(=O)/C=N/O)Cc1ccccc1`, the activity change, negative = inhibition in test [1] was 26.2%; in [2], -28%. For the same compound, the Potency in test [4] is above 20.6 µM.
In the same order, the values of `CC1(C)Cc2c(C#N)c(NCCc3ccccc3)nc(-c3ccco3)c2CO1` are 14.4%, 80.9% [activator] (active) and above 20.6 µM.
In the same order, the values of `CCOC(=O)CSc1nc(N)c(C#N)c(-c2ccc(OC)cc2)c1C#N` are -27.1%, 2.57% and above 20.6 µM.
Taken in the same sequence, the figures for `CC(C)CC(NC(=O)OC(C)(C)C)C(=O)NCc1ccccc1` (stereo not given) were -7.56%, -25.8% and above 20.6 µM.
Consider `O=C(Cc1ccccc1)Nc1cccc(-c2nnc(-c3ccco3)o2)c1`, for which the activity change, negative = inhibition in test [1] was -23.3%; in test [2] it was 11.7%. The Potency in test [4] is above 20.6 µM.
As to `CC(=O)c1ccc(O)c(CO)c1`, the activity change, negative = inhibition in test [1] was 12.6%; in test [2], -1.78%. In addition, in [4], the Potency was above 20.6 µM.
